# Among all 5,500 compounds or so, about 2,000 (36%) were called active. Inconclusive results (about 18%) are left out. The list shows a part of the results. Unmarked numbers belong to inactive results. Cut-off read from the data, not from the text of the source: active = normalized growth mostly below about 0.91 (no sharp cut-off); inconclusive = no clear call, values can overlap the other calls; inactive = mostly above about 0.92.
# Assay: chemical genetic growth profiling, strain panel (AID 1159580);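 note: tested at 20 µM; growth read once vehicle control cultures reached saturation at 30 °C; 1 = growth at the plate median or of vehicle wells; lower values mean less growth of the strain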
# Conditions: S. cerevisiae deletion strains, growth OD
compound,measurement,setting,value
O=c1[nH]c(=O)c2nc3ccccc3nc2[nH]1,normalized growth,"locus YAL040C, strain CLN3, hits give low values",0.979
same,normalized growth,"locus YER002W, strain NOP16, hits give low values",1
same,normalized growth,"locus YGR078C, strain PAC10, hits give low values",1.01
same,normalized growth,"locus YMR307W, strain GAS1, hits give low values",0.994
same,normalized growth,"locus YNL153C, strain GIM3, hits give low values",1.01
same,normalized growth,"locus YNL175C, strain NOP13, hits give low values",0.98
same,normalized growth,"locus YNL197C, strain WHI3, hits give low values",0.971
same,normalized growth,"locus YNL224C, strain SQS1, hits give low values",0.999
same,normalized growth,"locus YOR083W, strain WHI5 (second series), hits give low values",0.997
same,normalized growth,"locus YPL241C, strain CIN2, hits give low values",1
O=[N+]([O-])c1ccc(-c2noc(-c3ccno3)n2)o1,normalized growth,"locus YAR019C, strain CDC15, hits give low values",0.0919 (active)
same,normalized growth,"locus YBL105C, strain PKC1, hits give low values",0.118 (active)
same,normalized growth,"locus YBR135W, strain CKS1, hits give low values",0.133 (active)
same,normalized growth,"locus YBR136W, strain MEC1, hits give low values",0.119 (active)
same,normalized growth,"locus YBR160W, strain CDC28, hits give low values",0.121 (active)
same,normalized growth,"locus YDL017W, strain CDC7, hits give low values",0.122 (active)
same,normalized growth,"locus YDL028C, strain MPS1, hits give low values",0.128 (active)
same,normalized growth,"locus YDL101C, strain DUN1, hits give low values",0.143 (active)
same,normalized growth,"locus YDL108W, strain KIN28, hits give low values",0.123 (active)
same,normalized growth,"locus YDL132W, strain cdc53, hits give low values",0.106 (active)
same,normalized growth,"locus YDL214C, strain PRR2, hits give low values",0.103 (active)
same,normalized growth,"locus YDR052C, strain DBF4, hits give low values",0.129 (active)
same,normalized growth,"locus YDR054C, strain cdc34, hits give low values",0.108 (active)
same,normalized growth,"locus YDR226W, strain ADK1, hits give low values",0.113 (active)
same,normalized growth,"locus YDR477W, strain SNF1, hits give low values",0.102 (active)
same,normalized growth,"locus YER123W, strain YCK3, hits give low values",0.113 (active)
same,normalized growth,"locus YER133W, strain GLC7, hits give low values",0.102 (active)
same,normalized growth,"locus YFL009W, strain cdc4, hits give low values",0.109 (active)
same,normalized growth,"locus YFL029C, strain CAK1, hits give low values",0.0982 (active)
same,normalized growth,"locus YFR003C, strain YPI1, hits give low values",0.126 (active)
same,normalized growth,"locus YFR019W, strain FAB1, hits give low values",0.104 (active)
same,normalized growth,"locus YFR028C, strain CDC14, hits give low values",0.0999 (active)
same,normalized growth,"locus YGR040W, strain KSS1, hits give low values",0.107 (active)
same,normalized growth,"locus YGR052W, strain FMP48, hits give low values",0.123 (active)
same,normalized growth,"locus YGR092W, strain DBF2, hits give low values",0.106 (active)
same,normalized growth,"locus YHR030C, strain SLT2, hits give low values",0.135 (active)
same,normalized growth,"locus YHR079C, strain IRE1, hits give low values",0.171 (active)
same,normalized growth,"locus YHR082C, strain KSP1, hits give low values",0.143 (active)
same,normalized growth,"locus YHR205W, strain SCH9, hits give low values",-0.000394 (active)
same,normalized growth,"locus YIL147C, strain SLN1, hits give low values",0.129 (active)
same,normalized growth,"locus YJL095W, strain BCK1, hits give low values",0.141 (active)
same,normalized growth,"locus YJL128C, strain PBS2, hits give low values",0.117 (active)
same,normalized growth,"locus YJL157C, strain FAR1, hits give low values",0.107 (active)
same,normalized growth,"locus YJR016C, strain ILV3, hits give low values",0.0915 (active)
same,normalized growth,"locus YJR066W, strain TOR1 (second series), hits give low values",0.0932 (active)
same,normalized growth,"locus YJR066W, strain TOR1, hits give low values",0.125 (active)
same,normalized growth,"locus YKL048C, strain ELM1, hits give low values",0.115 (active)
same,normalized growth,"locus YKL067W, strain YNK1, hits give low values",0.0963 (active)
same,normalized growth,"locus YKL101W, strain HSL1, hits give low values",0.106 (active)
same,normalized growth,"locus YKL193C, strain SDS22, hits give low values",0.0909 (active)
same,normalized growth,"locus YKL203C, strain TOR2, hits give low values",0.104 (active)
same,normalized growth,"locus YLR113W, strain HOG1, hits give low values",0.2 (active)
same,normalized growth,"locus YLR133W, strain CKI1, hits give low values",0.0997 (active)
same,normalized growth,"locus YLR403W, strain SFP1, hits give low values",0.00715 (active)
same,normalized growth,"locus YML070W, strain DAK1, hits give low values",0.1 (active)
same,normalized growth,"locus YMR001C, strain CDC5, hits give low values",0.093 (active)
same,normalized growth,"locus YMR205C, strain PFK2 (second series), hits give low values",0.0958 (active)
same,normalized growth,"locus YMR277W, strain FCP1, hits give low values",0.0929 (active)
same,normalized growth,"locus YNL006W, strain LST8, hits give low values",0.104 (active)
same,normalized growth,"locus YNL020C, strain ARK1, hits give low values",0.101 (active)
same,normalized growth,"locus YNL161W, strain CBK1, hits give low values",0.103 (active)
same,normalized growth,"locus YNL183C, strain NPR1, hits give low values",0.138 (active)
same,normalized growth,"locus YNL207W, strain RIO2, hits give low values",0.0962 (active)
same,normalized growth,"locus YNL222W, strain SSU72, hits give low values",0.1 (active)
same,normalized growth,"locus YNL307C, strain MCK1 (second series), hits give low values",0.11 (active)
same,normalized growth,"locus YOL078W, strain AVO1, hits give low values",0.0939 (active)
same,normalized growth,"locus YOL136C, strain PFK27, hits give low values",0.124 (active)
same,normalized growth,"locus YOR061W, strain CKA2, hits give low values",0.0948 (active)
same,normalized growth,"locus YOR119C, strain RIO1, hits give low values",0.112 (active)
same,normalized growth,"locus YOR231W, strain MKK1, hits give low values",0.14 (active)
same,normalized growth,"locus YOR329C, strain SCD5, hits give low values",0.104 (active)
same,normalized growth,"locus YPL031C, strain PHO85, hits give low values",0.112 (active)
same,normalized growth,"locus YPL153C, strain RAD53, hits give low values",0.0949 (active)
same,normalized growth,"locus YPL204W, strain HRR25, hits give low values",0.106 (active)
same,normalized growth,"locus YPL209C, strain IPL1, hits give low values",0.105 (active)
same,normalized growth,"locus YPL256C, strain CLN2, hits give low values",0.178 (active)
same,normalized growth,"locus YPR025C, strain CCL1, hits give low values",0.111 (active)
same,normalized growth,"locus YPR106W, strain ISR1, hits give low values",0.132 (active)
same,normalized growth,"locus YPR111W, strain DBF20, hits give low values",0.149 (active)
same,normalized growth,"strain NNK1, hits give low values",0.104 (active)
same,normalized growth,"strain TSCII, hits give low values",0.0899 (active)
